An excerpt weighted towards active compounds, which were near 7.2% of everything screened.
FMDV antiviral: High Throughput Screening for Foot and Mouth Disease Virus Antivirals; FMDV antiviral cell-based qHTS; 410,000 compounds, 1.2% hits; Potency, µM (titrated, usually from 57.9 µM), most hits filed as inhibitors; calls by dose curve; tested in HEK293T cells; also: read-out not given here; nearly all actives have a fitted effect of over 45% in size
Marburg entry inh: qHTS for inhibitors of binding or entry into cells for Marburg Virus. Marburg virus pseudotyped entry inhibition, cell reporter. Potency, µM (titrated, usually from 37.8 µM), hits mostly inhibitors. 300,000 compounds, 1.8% hits. AID 540276, 2011; calls by dose curve; tested in HEK293 cells
Sm TGR block: qHTS Assay for the Inhibitors of Schistosoma Mansoni Peroxiredoxins; Schistosoma mansoni thioredoxin glutathione reductase (TGR), Q962Y6; purified TGR, DTNB reduction, TNB absorbance 405 nm; Potency, µM (doses to about 114 µM), most hits filed as inhibitors; 360,000 compounds, 3% hits; AID 485364, 2010; also: nearly all actives have a fitted effect of over 60% in size
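Kinetic colorimetric format: TGR-catalysed, NADPH-driven DTNB reduction monitored via TNB absorbance. Enzyme dispensed at 20 nM; compound exposure 15 min at room temperature before reaction start.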
HCV inhibitor: qHTS Assay for Inhibitors of Hepatitis C Virus (HCV); AID 651820, 2012; 340,000 compounds, 3.4% hits; Huh7.5.1 HCVcc-Cre infection, luciferase reporter, 44 h; Potency, µM (series often up to 41.8 µM), usual class: inhibitors
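Cells seeded at 1,000/well and cultured 4 h, then compounds added followed by HCVcc-Cre virus (~0.5 moi). After 44 h further culture, luciferase substrate was added, plates held 15 min at room temperature, and luminescence read for 15 sec.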
RE007 growth inh: qHTS Assay for Inhibitors of the HIV-1 protein Vpr | AID 651644, 2012 | 360,000 compounds, 0.21% hits | Potency, µM (highest dose often 92.2 µM), most hits filed as inhibitors | S. pombe RE007 Vpr strain, BacTiter-Glo ATP luminescence, 24 h; active = well fitted falling curve with a large enough effect; inconclusive = small, poorly fitted or top-dose-only effect; inactive = no such curve, though single readings can be large or run the other way; also: nearly all actives have a fitted effect of over 50% in size
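Fission yeast strain RE007, carrying one chromosomally integrated HIV-1 vpr copy, was seeded at OD 0.01 in PMG+AL medium with 23 nL pinned compound. After 24 h at 30 °C and 99% humidity, viability was read by BacTiter-Glo luminescence.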
Lassa entry inh: qHTS for Inhibitors of binding or entry into cells for Lassa Virus; Lassa virus pseudotype entry inhibition, cell reporter; Potency, µM (highest dose often 37.9 µM), hits mostly inhibitors; 300,000 compounds, 1.2% hits; calls by dose curve; tested in HEK293 cells; also: nearly all actives have a fitted effect of over 50% in size
A number is an active result; i = inactive; ? = inconclusive; nt = no result shown; [ ] = another dose, or the depositor's remark. Unless noted, calls follow the shape of the dose curve; as a rule, active = well fitted curve in the direction sought with a large enough effect; inconclusive = small, poorly fitted or top-dose-only effect, or another doubt; inactive = no such curve, though single readings can be large; an effect the other way counts as inactive or inconclusive.

SMILES	FMDV antiviral	Marburg entry inh	Sm TGR block	HCV inhibitor	RE007 growth inh	Lassa entry inh
CC(N)=Nc1ccc([N+](=O)[O-])cc1	i	i	i	i	i	i
O=C(O)c1ccc(N=Nc2c(O)ccc3ncccc23)cc1	5.62µM	nt	i	i	i	nt
CCOc1ccc(CCNC(=O)CN2CCN(Cc3ccc(Cl)cc3)C2=O)cc1OCC	i	5µM	i	nt	nt	i
COCCSc1ccccc1C(=O)Nc1ccc([N+](=O)[O-])cc1OC	i	nt	i	?	?	nt
Cc1ccc2nc(-c3ccc(Cl)c(NC(=O)COc4cccc(C)c4C)c3)oc2c1	i	?	i	nt	nt	i
O=C(COC(=O)C1=COCCO1)NCc1ccc(Cl)cc1Cl	i	nt	nt	nt	i	nt
COc1cccc(Cn2c(=O)c(-c3cccc(F)c3)nc3cncnc32)c1	i	nt	nt	nt	nt	nt
O=S(=O)(c1ccccc1Cl)N1CCCC1c1nc(-c2ccc(Cl)cc2)no1 (stereo unspecified)	?	?	i	10µM	i	?
C=CCOC(=O)C1=C(C)NC(SCC)=C(C#N)C1c1ccc(Cl)cc1 (stereo unspecified)	?	?	i	10µM	i	i
O=C(Nc1ccc(CN2CCS(=O)(=O)CC2)cc1)c1ccc(F)cc1	i	nt	i	i	i	nt
CC(C)C(NS(C)(=O)=O)c1nnc2n1CCN(Cc1ccc3cccnc3c1)CC2 (stereo unspecified)	i	nt	nt	nt	nt	nt
COc1ccc(CNc2cc(C)nc3ccc(OC)cc23)cc1	i	?	i	14µM	i	nt
COc1ccc(CN2CCN(c3ccccc3)CC2)c(C)c1C	i	?	i	i	i	10µM
CCC(=O)N1CCCC(C(=O)NCc2ccc(C(C)C)cc2)CC1 (stereo unspecified)	i	nt	nt	nt	i	nt
O=C(Cc1ccc(F)cc1)NC1CC(=O)N(c2ccc3c(c2)OCCO3)C1 (stereo unspecified)	i	nt	i	nt	nt	i
COc1ccc(CN(C(=O)c2snc(C(N)=O)c2N)C(C)C(=O)NCc2ccc(F)cc2)cc1 (stereo unspecified)	i	i	i	?	i	nt
CCOC(=O)c1c(NC(=O)CSc2nnc(-c3c[nH]c4ccccc34)n2CCOC)sc2c1CCCCC2	?	?	i	6.31µM	i	23.1µM
COc1cc(/C=N/O)c(Br)cc1OCC(=O)Nc1ccccc1C	i	?	i	i	i	i
CC1(C)Cc2c(sc3c2C(=O)NC(c2cccnc2)N3)CO1 (stereo unspecified)	i	i	i	i	i	i
CCN(Cc1ccc(OC)c(F)c1)C(=O)CCl	?	?	11.2µM	?	i	?
COc1ccc(N(Cc2cc(=O)[nH]c3ccccc23)C(=O)CCl)cc1	20µM	?	7.9µM	?	i	?
Cc1cc(C(F)(F)F)nn1Cc1ccc(C(=O)NCc2ccco2)o1	i	i	11µM	i	i	?
CCOc1ccc(NC(=S)NNc2ccnc3cc(Cl)ccc23)cc1	?	?	i	3.2µM	i	i
O=C(COCc1cc(-c2cccs2)on1)N1CCN(c2ccc(F)cc2)CC1	?	nt	i	nt	nt	?
Cc1ccc2oc(=O)c3cc(C(=O)Nc4ccc(F)cc4F)sc3c2c1	i	i	i	nt	nt	?
SMILES	FMDV antiviral	Marburg entry inh	Sm TGR block	HCV inhibitor	RE007 growth inh	Lassa entry inh
COc1cnc(-c2ccccn2)nc1Sc1ccc(C)cc1	i	6.31µM	i	?	?	?
COc1ccc(/C=N/NC(=O)c2ccoc2C)cc1COc1ccc(Cl)cc1	22.4µM	?	i	?	i	?
CC1Cc2ccccc2N1C(=O)CSc1nnc(-c2ccccc2)c(-c2ccccc2)n1 (stereo unspecified)	?	?	i	10µM	i	?
Oc1ccc(/C=N/Nc2ccnc3cc(Cl)ccc23)c(O)c1O	i	i	i	?	i	i
COC(=O)c1ccc(OC)c(Cn2c(=O)n(-c3ccc(C)cc3)c(=O)c3c2cnn3C)c1	i	i	i	nt	nt	i
CCn1c(N2CCN(S(=O)(=O)c3ccccc3C(F)(F)F)CC2)nc2ccccc21	?	i	i	i	i	?
Nc1ccc(N=Nc2ccccc2)c(N)n1	i	i	i	i[8.37 µM]	i[18.4 µM]	?
CC(=O)N(Cc1ccccc1)c1ncc2c(n1)c(=O)c(C#N)c1ccccn12	nt	i	45µM	i	i	i
Cc1ccc(C(=O)O)cc1-c1ccc(C=C2C(=O)c3ccccc3C2=O)o1	i	i	45µM	i	i	i
Cc1ccccc1NS(=O)(=O)c1ccc(C(=O)NCC(c2ccccc2)N(C)C)cc1 (stereo unspecified)	i	11.2µM	i	i	i	i
COC/C=C/C1=CC2=CC(=O)C(C)(OC(=O)c3cnc4ccccc4n3)C(=O)C2=CN1Cc1ccccc1 (stereo unspecified)	14µM	i	?	i	i	nt
COc1cccc(OCCn2c(-c3ccc(Cl)cc3)nc3ccccc3c2=O)c1	i	i	i	nt	nt	i
CN1CCCN(S(=O)(=O)c2ccc3ccccc3c2)CC1	i	i	45µM	i	i	i
Cc1ccc(C2=CC(c3ccc(C)cc3)n3ncnc3N2)cc1 (stereo unspecified)	i	nt	nt	i	i	nt
COC(=O)C1=C(c2ccc(OCc3ccccc3)cc2)C[C@@H]2CC[C@H]1N2C(=O)NCCCc1ccccc1	i	nt	i	6.3µM	i	nt
Cc1nc2ncnn2c(N2CCN(c3cccc(C(F)(F)F)c3)CC2)c1C	?	i	i	0.891µM	i	?
Cc1ccccc1NC(=O)Cn1c(=O)n(Cc2ccccc2)c(=O)c2sc3ccccc3c21	i	?	i	nt	nt	i
CC(C)(C)c1ccc(-c2nc(NCc3cccnc3)c3ccccc3n2)cc1	i	?	i	11.2µM	i	?
Cn1cccc1/C=N/N1CCN(Cc2ccccc2Cl)CC1	i	i	50µM	0.32µM	i	i
CCCn1c(CCCNC(=O)c2ccccc2OC)nc2ccccc21	i	i	i	nt	nt	i
CC[N+]1(C)CCC(=C2c3ccccc3CC(=O)c3sccc32)CC1 (stereo unspecified)	i	i	i	i	i	i
CCOc1ccccc1NC(=O)CN(c1ccc(OC)cc1OC)S(=O)(=O)c1ccccc1[N+](=O)[O-]	i	10µM	nt	i	i	i
CN(C(=O)CSc1nnc(-c2ccc(F)cc2)c2ccccc12)C1CCS(=O)(=O)C1 (stereo unspecified)	?	5.01µM	i	i	i	i
CCC12C(=O)C(CC)(C(c3ccccc3)=C1c1ccccc1)[C@@H]1C(=O)N(c3ccc(C)cc3)C(=O)C12 (stereo partly specified)	i	i	i	i	i	i
Cc1c(C#N)c(NC(=O)CCl)n(Cc2cccs2)c1C	20µM	nt	4µM	?	i	nt
CCC(=O)N1CCN(c2ccccc2NC(=O)c2ccc(-c3cccc([N+](=O)[O-])c3)o2)CC1	i	?	i	?	i	i
